PubChem BioAssay (NCATS)
Calls of active or inactive are those of the source. Calls follow the shape of the dose curve; as a rule, active = well fitted curve in the direction sought with a large enough effect; inconclusive = small, poorly fitted or top-dose-only effect, or effect the other way, or another doubt; inactive = no such curve, though single readings can be large or run the other way.

Assay: qHTS of Nrf2 Activators: LOPAC Validation (AID 624149)
Details: Nrf2/ARE reporter cell assay; series mostly up to 46.1 µM
Excerpt: Many diseases have some form of oxidative stress injury and ties to inflammation, causing a host of problems for the patient. The antioxidant response element (ARE) plays an important role in alleviating the harmful effects of oxidative stress. The antioxidant response element (ARE) is a transcriptional regulatory element involved in the activation of genes coding for a number of antioxidant proteins and detoxifying enzymes. These enzymes work in concert to protect tissues from oxidative insults and chemical toxicities in human hepatocytes and immune cells. The protective effects of ARE activation are primarily triggered through Nrf2 (NF-E2-related factor) binding to and activating AREs. It is known that Nrf2 controls the production of over 250 antioxidant and detoxification proteins (Hu et al., 2006), thereby protecting tissues by increasing cellular antioxidant content and suppressing inflammatory signaling pathways. The transcription factor Nrf2 is a central link between oxidative chemicals, such as phenolic antioxidants and electrophilic compounds, and the activation of ARE. Nrf2 levels are constitutively low as a consequence of its interaction with Keap1, which targets its degradation (Zipper and Mulcahy, 2002). Electrophiles react with key cysteine residues in Keap1, releasing Nrf2 and allowing its translocation to the nucleus. Once within the nucleus, Nrf2 complexes with coactivators such as p300, and binds to the AREs to induce gene transcription of cytoprotective enzymes, resulting in the prevention of toxicity. Activation of Nrf2 protects tissues by increasing cellular antioxidant content and suppressing inflammatory signaling pathways. Identifying novel and potent Nrf2 activators by using the AREc32 cell line to detect ARE activation by small molecules will lead to the identification and development of probes to study protective pathways in multiple tissues. These specific probes are essential to study the ARE pathway, and eventually to determine whether this pathway does activate genes that could protect against a host of diseases, including cardiovascular diseases, obesity, diabetes, Alzheimer's, and Parkinson's disease.
This project's aim is to identify novel and potent Nrf2 activators by using the AREc32 cell line to detect ARE activation by small molecules, which will lead to the identification and development of probes to study the ARE pathway.
NIH Chemical Genomics Center [NCGC]
NIH Molecular Libraries Probe Centers Network [MLPCN]
Assay Submitter (PI): Curtis Klaassen, University of Kansas Medical Center
5 uL of 1000 cells/well of AREc32_Fluc cells are seeded into 1536-well plate in OPTI-MEM medium with 5% FBS. The plates are incubated overnight at 37 deg C with 5% CO2. Then through pin tool transfer, 23 nL of compounds are added to each well before a 24 hr incubation at 37 deg C with 5% CO2. After the addition of 2.5 uL of Steady-Glo. the plates are kept at RT for 30 min, before they are read on the ViewLux

SMILES	outcome
CC(NC(C)(C)C)C(=O)c1cccc(Cl)c1 (stereo not given)	inactive
O=P1(N(CCCl)CCCl)NCCCO1 (stereo not given)	inactive
CN1C(=O)CCS(=O)(=O)C1c1ccc(Cl)cc1 (stereo not given)	inactive
Cc1ncsc1CCCl	inactive
COc1ccc2c(c1OC)C(=O)O[C@H]2[C@@H]1c2cc3c(cc2CCN1C)OCO3	inactive
NCCc1ccc(O)cc1	inactive
O=C(CCCN1CCC2(CC1)C(=O)NCN2c1ccccc1)c1ccc(F)cc1	inactive
CC(C)(C)NCC(O)c1ccccc1Cl (stereo not given)	inactive
CC(C)N(CCC(C(N)=O)(c1ccccc1)c1ccccn1)C(C)C (stereo not given)	inactive
CC(C)c1cccc(C(C)C)c1O	inactive
CCCCC/C=C\C/C=C\C/C=C\C/C=C\CCCC(=O)NCC(=O)O	inactive
O=C(O)CCCc1ccc(N(CCCl)CCCl)cc1	inactive
O=c1[nH]oc2c1CCNC2	inactive
CCC1(c2ccc(N)cc2)CCC(=O)NC1=O (stereo not given)	inactive
C=C(C)[C@H]1CN[C@H](C(=O)O)[C@H]1CC(=O)O	inactive
